In PubChem BioAssay AID1422 (Emory University Molecular Libraries Screening Center, 2008):
Values joined by “and” are separate entries in the source; they are usually repeats but may differ in a detail not shown here. Identical values can stand only once. Out of some 260,000 compounds screened, about 1,300 (0.5%) were called active.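 Rule for the calls: active = percent inhibition above 40 after rounding to a whole number; inactive = the rest.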 Shown is part of a subset that was picked to be rich in actives. A structure can be active in one record and inactive in another.

biological target: Prostaglandin E2 receptor EP2 subtype (Homo sapiens) (UniProt P43116); assay: blockers of PGE2-driven EP2 cAMP signalling – TR-FRET cAMP, C6 glioma cells, primary screen (AID 1422); details: C6 glioma cells expressing human EP2, cAMP TR-FRET; at 25 µM; stronger effect = higher value; cells stimulated with saturating PGE2;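 note: rat C6 glioma host cells with rolipram phosphodiesterase inhibitor present; the protocol text gives 20 µM as final concentration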
Sequence (P43116 whole entry, looked up): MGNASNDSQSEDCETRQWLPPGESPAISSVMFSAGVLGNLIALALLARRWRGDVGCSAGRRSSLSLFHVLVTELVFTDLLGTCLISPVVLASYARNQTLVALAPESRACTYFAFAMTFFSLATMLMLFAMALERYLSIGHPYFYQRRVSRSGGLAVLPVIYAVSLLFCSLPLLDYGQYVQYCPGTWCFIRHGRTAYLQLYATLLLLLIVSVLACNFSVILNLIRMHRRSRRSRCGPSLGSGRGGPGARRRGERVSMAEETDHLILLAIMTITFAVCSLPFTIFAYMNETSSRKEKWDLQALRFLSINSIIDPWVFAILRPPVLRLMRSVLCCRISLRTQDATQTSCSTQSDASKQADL

| Structure (SMILES) | inhibition |
| --- | --- |
| Cc1cc(C)cc(NC(=O)CSc2nc3c(c(=O)n(C)c(=O)n3C)n2C(C)C)c1 | 5.34% (inactive) |
| CC1CCN(c2nc3c(c(=O)[nH]2)CCN(Cc2ccc(C(F)(F)F)cc2)C3)CC1 | 6.96% (inactive) |
| OC(CN1CCC(O)(c2cccc(C(F)(F)F)c2)CC1)c1ccccc1 (centres undefined) | 5.58% (inactive) |
| COc1ccc(N(Cc2cc3cc(OC)ccc3[nH]c2=O)S(C)(=O)=O)cc1 | 6.17% (inactive) |
| COc1cc(OC)c(OC)cc1/C=N/Nc1ncnc2c1[nH]c1ccc(C)cc12 | 5.82% (inactive) |
| Cc1ccc2cc(CN(Cc3cccs3)Cc3nnnn3Cc3ccco3)c(=O)[nH]c2c1 | 12.8% (inactive) |
| COc1cc(NC(=O)CSc2nnc3c(n2)[nH]c2ccccc23)cc(OC)c1 | 9.57% (inactive) |
| Cc1cccc2cc(CN(Cc3cccs3)C(=O)Nc3ccc(Cl)cc3)c(=O)[nH]c12 | 6.58% (inactive) |
| O=C(Nc1ccc2oc(-c3cccnc3)nc2c1)c1cccc2ccccc12 | 10.6% (inactive) |
| O=C(COC(=O)c1cccs1)Nc1ccccc1Cl | 5.7% (inactive) |
| CCOc1ccc2nc(SCC(=O)OC(C)C)c(C#N)cc2c1 | 10.9% (inactive) |
| Cc1ccc(C)c2nc(SCC(=O)Nc3ccccc3-c3ccccc3)c(C#N)cc12 | 13.9% (inactive) |
| O=C1c2cccc3cc(Br)cc(c23)C(=O)N1Nc1ccccc1 | 7.35% (inactive) |
| Cc1sc(NC(=O)Cn2c(=O)sc3ccccc32)c(C#N)c1C | 7.54% (inactive) |
| CCOc1ccc(-n2nnnc2SCC(=O)Nc2ccc(C)c(NC(=O)CC)c2)cc1 | 10.6% (inactive) |
| COc1ccc(-c2cc(C(F)(F)F)nc(SCCC(=O)N3CCCCC3C)n2)cc1 (centres undefined) | 12.1% (inactive) |
| COc1ccccc1CNS(=O)(=O)c1ccc(S(=O)(=O)N2CCC(C)CC2)cc1 | 4.43% (inactive) |
| O=C(Nc1cccnc1)c1ccc(Cl)c([N+](=O)[O-])c1 | 3.46% (inactive) |
| CCN1/C(=C\c2ccc3ccccc3[n+]2CC)Sc2cc(C)ccc21 | 88.5% (active) |
| Cc1ccc(SCCC(=O)Nc2cc(C)on2)cc1 | 1.47% (inactive) |

| Structure (SMILES) | inhibition |
| --- | --- |
| COc1ccc2c(c1)N(C)/C(=c1\s/c(=C3\SC(=S)N(C)C3=O)n(C)c1=O)S2 | 17.4% (inactive) |
| Cc1ccc(-c2nc(C)sc2CC(=O)O)cc1 | 8.08% (inactive) |
| Cc1cccc(C(=O)O)c1C[C@@H]1NCC[C@@H]2c3ccccc3N[C@@H]12 | 46% (active) |
| O=C(O)Cc1sc(-c2ccccc2)nc1-c1cccs1 | 43% (active) |
| O=C1C=CC(=O)N1c1ccc(N2CCCCC2)cc1 | 106% (active) |
| Cc1nc(NC(=O)c2sc3nc4c(C)cccc4cc3c2N)sc1C | 19.7% (inactive) |
| CC(C)(C)NC(=O)Cn1nnc(-c2ccc(N)cc2)n1 | 7.5% (inactive) |
| Cc1ncc([N+](=O)[O-])n1Cc1nnc(N)s1 | 11.5% (inactive) |
| CCOc1ccc2nc(SCC(=O)Nc3ccc(OC)cc3)sc2c1 | 6.3% (inactive) |
| CCN(CC)CCCN1C(=O)C(O)=C(C(=O)c2ccc(C)o2)C1c1ccccc1F (centres undefined) | 13.9% (inactive) |
| Cc1cccc(N(CC(=O)NC2CCCC2)C(=O)c2snc(C(=O)NC3CCCCC3)c2N)c1C | 13.6% (inactive) |
| CC(C)C(NC(=O)OCc1ccccc1)C(=O)OCC(=O)N1C(C)CCCC1C (centres undefined) | 12.2% (inactive) |
| COC(=O)c1ccccc1NC(=O)CSc1nnnn1C | 9.91% (inactive) and 10.9% (inactive) |
| Cc1ccc2c(c1)C(O)CC1(CCN(CC(O)c3ccc(F)c(F)c3)CC1)O2 (centres undefined) | 8.77% (inactive) |
| COc1ccc2c(c1)NC1(CCN(C(=O)c3cnsc3)CC1)c1cccn1-2 | 9.97% (inactive) |
| CCn1cc(/C=C/c2nc3ccccc3c(=O)n2C)c2ccccc21 | 16.1% (inactive) |
| O=c1[nH]c2ccccc2n2c(-c3ccccc3)nnc12 | 82.1% (active) |
| COc1ccccc1/C=N\Nc1cc(C)nc(-n2nc(C)cc2C)n1 | 3.92% (inactive) |
| Clc1ccc(Nc2ncnc3c2nnn3Cc2ccccc2)cc1 | 7.31% (inactive) |
| CC(=O)Nc1ccc(-c2csc(NC(=O)Nc3ccccc3)n2)cc1 | 55% (active) |

| Structure (SMILES) | inhibition |
| --- | --- |
| C/C(Cl)=C\CSc1nc(N2CCOCC2)c2c(c1C#N)CC(C)(C)OC2 | 9.2% (inactive) |
| COc1ccccc1OCCNCC(O)COc1cccc2[nH]c3ccccc3c12 (centres undefined) | 15.7% (inactive) and 44.9% (active) |
| O=C(Nc1ccccc1Cl)c1ccc2nsnc2c1 | 5.72% (inactive) |
| COC(=O)C(C)NC(=O)COc1ccc2ccccc2c1 (centres undefined) | 8.28% (inactive) |
| COc1ccc(CNC(=O)C2C3CCC4(CN(CCc5ccccc5)C(=O)C24)O3)cc1 (centres undefined) | 8.25% (inactive) |
| O=c1[nH]c2cc3c(cc2cc1C(c1nnnn1C1CCCCC1)N1CCCCC1)OCCO3 (centres undefined) | 6.82% (inactive) |
| C=CS(=O)c1sc(Cl)c(N2CCOCC2)c1[N+](=O)[O-] (centres undefined) | 116% (active) |
| Cc1cc2c(cc1C)NC1=C(N2)O[C@H](c2c[nH]c3ccc(COc4ccccc4)cc23)C1=O | 56.3% (active) |
| CC1CCc2c(sc3ncnc(SCc4cc(=O)[nH]c5ccccc45)c23)C1 (centres undefined) | 13.1% (inactive) |
| Cc1ccc(-c2cc(N)c(=O)n(CC(=O)N3c4ccccc4CC3C)n2)o1 (centres undefined) | 9.35% (inactive) |
| COc1ccc2c(c1)NC1(CCN(C(=O)c3ccc(Cl)nc3)CC1)c1cccn1-2 | 13% (inactive) |
| CC(=O)Nc1ccc(S(=O)(=O)Nc2nc(-c3ccc(C(C)(C)C)cc3)cs2)cc1 | 4.4% (inactive) |
| CCC(CN1CCC(C)CC1)NC(=O)Cc1c(C)nc(OC)nc1OC (centres undefined) | 0.46% (inactive) |
| COc1ccccc1C1(NC(=O)c2snnc2C)CCCC1 | 10.4% (inactive) |
| OC[C@@H]1O[C@H](n2cnc3c(SCc4ccccc4)ncnc32)[C@H](O)[C@H]1O | 48.2% (active) |
| O=C(CSc1nnc(-c2ccccc2)o1)N1CCOCC1 | 8.71% (inactive) |
| C=C(C)Cn1c(N2CCC(C)CC2)nc2c1c(=O)[nH]c(=O)n2C | 10.2% (inactive) |
| Cc1ccc2c(c1)C1CN(C)CCC1N2C(=S)Nc1ccc(OC(F)F)cc1 (centres undefined) | 112% (active) |
| Cc1nc2c(c(=O)[nH]1)CCN(C(=O)Cn1c3ccccc3c3ccccc31)C2 | 7.09% (inactive) |
